Settings in all cases: mRNA level, 48 h; actives raise or lower the signal
Read-out in assay [1]: ATP-citrate lyase (ACLY), ACLY (gene 47)
Put plainly: LTEA_HepaRG_ACLY: Life Technologies and Expression Analysis (LTEA) Assay for ATP-citrate lyase (ACLY) using HepaRG (AID 2283466). The essentials: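 Differentiated human HepaRG cells in serum-free induction medium exposed 48 h, in duplicate, to eight half-log concentrations from 100 uM top in 0.5% DMSO; ACLY mRNA measured by qRT-PCR, normalized to ACTB, GAPDH, POLR2A, fitted bidirectionally versus DMSO.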

Read-out in assay [2]: Peroxisomal acyl-coenzyme A oxidase 1 (ACOX1) gene, ACOX1 (gene 51)
Put plainly: LTEA_HepaRG_ACOX1: Life Technologies and Expression Analysis (LTEA) Assay for Peroxisomal acyl-coenzyme A oxidase 1 (ACOX1) gene using HepaRG (AID 2283467). In short, it runs like this: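 Differentiated human HepaRG cells were exposed in duplicate for 48 h in serum-free induction medium to eight half-log concentrations up to 100 uM in 0.5% DMSO. ACOX1 mRNA was then quantified by TaqMan qRT-PCR, normalized to ACTB, GAPDH and POLR2A.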

Read-out in assay [3]: Alkaline Phosphatase, Placental (ALPP) gene, ALPP (gene 250)
Put plainly: LTEA_HepaRG_ALPP: Life Technologies and Expression Analysis (LTEA) Assay for Alkaline Phosphatase, Placental (ALPP) gene using HepaRG (AID 2283468). In short, it runs like this: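 Expression of ALPP was quantified by qRT-PCR against three housekeeping genes in human HepaRG cultures treated for 48 h with an eight-point concentration series up to 100 uM. Activity in either direction was fitted relative to 0.5% DMSO.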

Read-out in assay [4]: Bcl-2 (BAD) gene, BAD (gene 572)
Kind of assay: LTEA_HepaRG_BAD: Life Technologies and Expression Analysis (LTEA) Assay for Bcl-2 (BAD) gene using HepaRG (AID 2283469). The essentials:
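Differentiated human HepaRG cells in serum-free induction medium were exposed in duplicate for 48 h to eight concentrations (top 100 uM, half-log steps, 0.5% DMSO). BAD mRNA was quantified by qRT-PCR normalised to ACTB, GAPDH and POLR2A, with bidirectional fitting versus DMSO.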

Read-out in assay [5]: Bcl-2 (BAX) gene, BAX (gene 581)
Put plainly: LTEA_HepaRG_BAX: Life Technologies and Expression Analysis (LTEA) Assay for Bcl-2 (BAX) gene using HepaRG (AID 2283470). The essentials:
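HepaRG (human liver), 48 h exposure, duplicate wells. 8-pt curve, half-log from 100 uM, 0.5% DMSO. BAX transcript by TaqMan qRT-PCR; ACTB/GAPDH/POLR2A normalization; gain or loss vs DMSO baseline.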

Read-out in assay [6]: adenosine kinase (ADK) gene, ADK (gene 132)
Kind of assay: LTEA_HepaRG_ADK: Life Technologies and Expression Analysis (LTEA) Assay for adenosine kinase (ADK) gene using HepaRG (AID 2283471). In short, it runs like this: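 Differentiated HepaRG cells dosed 48 h in serum-free induction medium, 0.5% DMSO vehicle, eight half-log concentrations from 100 uM, in duplicate. ADK mRNA by TaqMan qRT-PCR normalised to ACTB, GAPDH, POLR2A; bidirectional fit versus DMSO.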

Read-out in assay [7]: Alpha-fetoprotein (AFP) gene, AFP (gene 174)
Kind of assay: LTEA_HepaRG_AFP: Life Technologies and Expression Analysis (LTEA) Assay for Alpha-fetoprotein (AFP) gene using HepaRG (AID 2283472). The essentials: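 HepaRG, single lot; 48 h post-plating -> serum-free induction medium; cpd 8-pt, 100 uM top, half-log, 0.5% DMSO, duplicate, 48 h. RNA -> qRT-PCR AFP, norm ACTB/GAPDH/POLR2A. Bidirectional fit vs DMSO.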

Read-out in the next assay: BCL2L11 (gene 10018)
Kind of assay: LTEA_HepaRG_BCL2L11: Life Technologies and Expression Analysis (LTEA) Assay for Bcl-2 (BCL2L11) gene using HepaRG (AID 2283473). In short, it runs like this:
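Cells were plated, cultured 48 h, switched to serum-free induction medium, then dosed in duplicate for 48 h at eight half-log concentrations up to 100 uM. Lysates underwent RNA isolation and TaqMan qRT-PCR; gain or loss versus DMSO was fitted.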

Read-out in assay [8]: Apolipoprotein A-V (APOA5) gene, APOA5 (gene 116519)
Put plainly: LTEA_HepaRG_APOA5: Life Technologies and Expression Analysis (LTEA) Assay for Apolipoprotein A-V (APOA5) gene using HepaRG (AID 2283474). In short, it runs like this:
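Human liver HepaRG cells are treated 48 h with test chemicals (100 uM top, half-log dilutions, 0.5% DMSO). APOA5 mRNA induction or loss is measured by qRT-PCR relative to vehicle.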

Read-out in assay [9]: Apoptosis regulator Bcl-2 (Homo sapiens) (UniProt P10415)
Put plainly: LTEA_HepaRG_BCL2: Life Technologies and Expression Analysis (LTEA) Assay for Bcl-2 gene using HepaRG (AID 2283475). The essentials:
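HepaRG, plated 48 h then switched to serum-free induction medium; dosed 48 h, 8 conc. (max 100 uM, half-log steps), duplicate, 0.5% DMSO. Lysis in RLT, RNA isolated, TaqMan qRT-PCR for BCL2; ACTB/GAPDH/POLR2A normalisation; bidirectional fit vs DMSO.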

Read-out in assay [10]: Bcl-2 (BID) gene, BID (gene 637)
Kind of assay: LTEA_HepaRG_BID: Life Technologies and Expression Analysis (LTEA) Assay for Bcl-2 (BID) gene using HepaRG (AID 2283476). The essentials:
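Transcript levels of BID, measured by qRT-PCR and normalized to three housekeeping genes, were fitted bidirectionally against DMSO controls. Cells were HepaRG, dosed 48 h at up to 100 uM.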

Read-out in a further assay: Caspase-3 (Homo sapiens) (UniProt P42574)
Kind of assay: LTEA_HepaRG_CASP3: Life Technologies and Expression Analysis (LTEA) Assay for cysteine-aspartic acid protease (CASP3) using HepaRG (AID 2283477). The essentials:
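In HepaRG liver cells dosed for 48 h at up to 100 uM (eight-point, duplicate), CASP3 expression changes are scored by qRT-PCR. Activity is fitted in both directions with 0.5% DMSO as baseline.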

Read-out in assay [11]: Cytochrome P450 (CYP24A1), CYP24A1 (gene 1591)
Put plainly: LTEA_HepaRG_CYP24A1: Life Technologies and Expression Analysis (LTEA) Assay for Cytochrome P450 (CYP24A1) using HepaRG (AID 2283478). The essentials:
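Human liver HepaRG cultures receive each chemical for 48 h across an eight-point half-log series topping at 100 uM in 0.5% DMSO. Induction or suppression of CYP24A1 mRNA is scored relative to vehicle after housekeeping-gene normalization.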

Read-out in assay [12]: Cytochrome P450 (CYP1A2), CYP1A2 (gene 1544)
Kind of assay: LTEA_HepaRG_CYP1A2: Life Technologies and Expression Analysis (LTEA) Assay for Cytochrome P450 (CYP1A2) using HepaRG (AID 2283479). The essentials:
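Assesses CYP1A2 mRNA in human HepaRG liver cells after 48 h chemical exposure at up to 100 uM. Values come from qRT-PCR with bidirectional curve fitting relative to DMSO.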

Read-out in assay [13]: cysteine-aspartic acid protease (CASP8), CASP8 (gene 841)
Put plainly: LTEA_HepaRG_CASP8: Life Technologies and Expression Analysis (LTEA) Assay for cysteine-aspartic acid protease (CASP8) using HepaRG (AID 2283480). The essentials:
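Differentiated human HepaRG cells, plated 48 h then switched to serum-free induction medium, were exposed in duplicate for 48 h to 8 half-log concentrations up to 100 uM in 0.5% DMSO. CASP8 mRNA was quantified by qRT-PCR, normalized to ACTB/GAPDH/POLR2A.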

Read-out in assay [14]: Cytochrome P450 (CYP2B6), CYP2B6 (gene 1555)
Kind of assay: LTEA_HepaRG_CYP2B6: Life Technologies and Expression Analysis (LTEA) Assay for Cytochrome P450 (CYP2B6) using HepaRG (AID 2283481). In short, it runs like this:
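Using 48 h treatment of HepaRG cells in serum-free induction medium, concentrations spanned half-log steps from 100 uM in 0.5% DMSO vehicle. CYP2B6 mRNA induction or loss is scored by qRT-PCR against DMSO.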

Read-out in assay [15]: Cytochrome P450 2C19 (Homo sapiens) (UniProt P33261)
Kind of assay: LTEA_HepaRG_CYP2C19: Life Technologies and Expression Analysis (LTEA) Assay for CYP2C19 using HepaRG (AID 2283482). The essentials: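 Human HepaRG liver cells received test chemicals for 48 h (highest 100 uM, half-log dilutions in 0.5% DMSO). CYP2C19 mRNA induction or loss is read by multiplexed qRT-PCR and fitted in both directions versus vehicle.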

Read-out in another assay: CYP2C8 (gene 1558)
Kind of assay: LTEA_HepaRG_CYP2C8: Life Technologies and Expression Analysis (LTEA) Assay for CYP2C8 using HepaRG (AID 2283483). In short, it runs like this: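 Differentiated human HepaRG cells were exposed for 48 h in serum-free induction medium to eight half-log concentrations up to 100 uM in 0.5% DMSO, in duplicate. CYP2C8 mRNA was measured by TaqMan qRT-PCR, normalized to ACTB, GAPDH and POLR2A, and fitted bidirectionally against DMSO.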

Read-out in another assay: CYP2C9 (gene 1559)
Put plainly: LTEA_HepaRG_CYP2C9: Life Technologies and Expression Analysis (LTEA) Assay for CYP2C9 using HepaRG (AID 2283484). In short, it runs like this: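 Differentiated human HepaRG cells were exposed 48 h in serum-free induction medium to eight half-log concentrations up to 100 uM in 0.5% DMSO. CYP2C9 mRNA was measured by qRT-PCR, normalized to ACTB, GAPDH and POLR2A, and fitted bidirectionally against DMSO.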

Read-out in a further assay: CYP2E1 (gene 1571)
Put plainly: LTEA_HepaRG_CYP2E1: Life Technologies and Expression Analysis (LTEA) Assay for CYP2E1 using HepaRG (AID 2283485). In short, it runs like this: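 Human liver line HepaRG, plated 48 h, then serum-free induction medium + chemical x 48 h; 8-pt CRC from 100 uM, half-log, 0.5% DMSO, n=2. Readout: CYP2E1 mRNA qRT-PCR vs ACTB/GAPDH/POLR2A; bidirectional fit vs DMSO.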

Calls of active or inactive are those of the source. Rule for the calls: active = hit-call score of the fitted dose curve at least 0.9, where 1 is the maximum; inactive = score below 0.9.

Chain of Caspase-3 (Homo sapiens) (P42574 whole entry, looked up): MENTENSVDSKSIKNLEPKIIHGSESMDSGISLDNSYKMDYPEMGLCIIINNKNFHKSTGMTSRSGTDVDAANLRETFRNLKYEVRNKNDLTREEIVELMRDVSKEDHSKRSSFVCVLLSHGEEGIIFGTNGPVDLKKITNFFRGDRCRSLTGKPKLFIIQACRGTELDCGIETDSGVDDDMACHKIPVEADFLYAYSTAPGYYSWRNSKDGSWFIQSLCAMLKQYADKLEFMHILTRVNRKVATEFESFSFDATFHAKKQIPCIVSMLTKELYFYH
Chain of Apoptosis regulator Bcl-2 (Homo sapiens) (P10415 whole entry, looked up): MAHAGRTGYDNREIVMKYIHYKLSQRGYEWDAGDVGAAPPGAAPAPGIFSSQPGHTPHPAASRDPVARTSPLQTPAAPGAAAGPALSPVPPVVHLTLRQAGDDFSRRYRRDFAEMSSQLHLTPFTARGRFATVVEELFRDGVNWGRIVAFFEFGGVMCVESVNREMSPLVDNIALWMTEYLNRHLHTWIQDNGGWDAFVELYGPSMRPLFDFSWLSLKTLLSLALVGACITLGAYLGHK
Chain of Cytochrome P450 2C19 (Homo sapiens) (P33261 whole entry, looked up): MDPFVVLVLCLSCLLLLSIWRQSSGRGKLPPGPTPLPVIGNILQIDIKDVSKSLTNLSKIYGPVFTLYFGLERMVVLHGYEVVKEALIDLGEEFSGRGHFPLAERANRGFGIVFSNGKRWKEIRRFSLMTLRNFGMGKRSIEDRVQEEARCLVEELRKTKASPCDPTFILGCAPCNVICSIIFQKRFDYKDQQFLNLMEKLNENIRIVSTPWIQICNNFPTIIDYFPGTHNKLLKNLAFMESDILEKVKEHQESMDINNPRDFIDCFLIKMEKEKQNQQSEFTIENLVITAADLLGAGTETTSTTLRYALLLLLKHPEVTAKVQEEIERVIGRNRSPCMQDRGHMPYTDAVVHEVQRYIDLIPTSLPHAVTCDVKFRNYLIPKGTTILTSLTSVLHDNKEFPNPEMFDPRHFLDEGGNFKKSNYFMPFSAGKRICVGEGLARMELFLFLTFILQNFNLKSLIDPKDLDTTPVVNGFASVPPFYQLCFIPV

`ClC(Cl)=C(c1ccc(Cl)cc1)c1ccc(Cl)cc1`: the compound was classed as inactive in [1], in assay [2], in [3], in [4], in [5] and in assay [6]. The result (in assay [7]; with BCL2L11 (gene 10018); in [8]; in assay [9]; in [10]; in the assay with Caspase-3 (Homo sapiens)) was inactive. Further, the result (in assay [11]; in [12]; in [13]; with CYP2C9 (gene 1559)) was inactive. For the same compound, the AC50 was 1.59 µM (active) in assay [14], 7.61 µM (active) in assay [15], 3.63 µM (active) in the assay with CYP2C8 (gene 1558) and 50.7 µM (active) with CYP2E1 (gene 1571).
Regarding `c1ccc(-c2ccccc2)cc1`, the compound was called inactive in assay [1], in assay [2], in [3], in assay [4], in assay [5] and in [6]. Also, the result (in assay [7]; with BCL2L11 (gene 10018); in [8]; in [9]; in assay [10]; with Caspase-3 (Homo sapiens)) was inactive. Moreover, the compound was classed as inactive (in assay [11]; in assay [12]; in assay [13]; in assay [14]; in assay [15]; in the assay with CYP2C8 (gene 1558)). For the same compound, in the assay with CYP2E1 (gene 1571), the compound was classed as inactive.
Take `O=C(O)C(F)(F)C(F)(F)C(F)(F)C(F)(F)C(F)(F)C(F)(F)C(F)(F)C(F)(F)C(F)(F)F`: the AC50 in assay [1] was 76.5 µM (active); in [2], 78.4 µM (active); in [3], 68.1 µM (active); in [5], 12.6 µM (active); in assay [6], 81.1 µM (active); in assay [7], 23 µM (active). Further, the AC50 with BCL2L11 (gene 10018) is 12.1 µM (active); in [8], 30.8 µM (active); in assay [10] it was 90.6 µM (active); with Caspase-3 (Homo sapiens), 82.5 µM (active); in [12] it was 22.2 µM (active); in assay [13], 86 µM (active). Further, the concentration at half-maximal activity (AC50) in assay [14] is 80.1 µM (active); in assay [15] it was 81.1 µM (active); with CYP2C8 (gene 1558), 76.6 µM (active); in the assay with CYP2C9 (gene 1559), 74.2 µM (active); with CYP2E1 (gene 1571) it was 25.4 µM (active). In addition, the result in [4], in assay [9] and in [11] was inactive.

Values taken from PubChem BioAssay (EPA / NIEHS).
